A selection: hits, their analogues and other compounds. The true share with any hit is near 10%.
HP1b chromo inh = blocks HP1-beta chromodomain binding to methylated histone tails. AlphaScreen HP1-beta / biotin-H3K9me3 peptide binding. Potency, µM (titrated, usually from 114 µM), most hits filed as inhibitors. P83916. hit rate 0.56% among 390,000; note: nearly all actives have a fitted effect of over 70% in size
Target sequence (P83916 whole entry, looked up): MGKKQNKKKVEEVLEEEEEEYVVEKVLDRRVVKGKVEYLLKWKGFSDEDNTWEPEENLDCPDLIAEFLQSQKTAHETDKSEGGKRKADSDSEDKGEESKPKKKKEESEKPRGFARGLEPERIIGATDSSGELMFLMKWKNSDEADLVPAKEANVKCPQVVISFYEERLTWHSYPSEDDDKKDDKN
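AlphaScreen: HP1-beta (50 nM) preformed 30 min with biotin-H3(1-18)K9me3 peptide (50 nM) in PBS pH 7.4, 0.01% Tween-20. Compound added for 30 min at RT, then streptavidin donor/nickel chelate acceptor beads (10 ug/mL) for 30 min.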
BAZ2B inh = blocks human BAZ2B; AlphaScreen BAZ2B-H3K14Ac peptide displacement; Potency, µM (series often up to 114 µM), most hits filed as inhibitors; AID 504333; hit rate 4.4% among 360,000; Q9UIF8; note: nearly all actives have a fitted effect of over 60% in size
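BAZ2B 50 nM plus b-H3(5-23)K14Ac 50 nM, PBS pH 7.4/0.01% Tween-20, 30 min RT; compound added (max 110 uM), 30 min RT; streptavidin donor/Ni-chelate acceptor beads 10 ug/mL final, 20 min dark; AlphaScreen read.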
JMJD2A Tudor inh = JMJD2A Tudor domain (human) inhibition. hit rate 4.4% among 390,000. AlphaScreen JMJD2A-Tudor / H3K4me3 peptide binding. O75164. Potency, µM (doses to about 114 µM), usual class: inhibitors. AID 504339; note: nearly all actives have a fitted effect of over 50% in size
G9a block = blocks human histone lysine methyltransferase G9a; Q96KQ7; G9a H3K9 monomethylation, AlphaScreen, 2 h; Potency, µM (titrated, usually from 102 µM), most hits filed as inhibitors; hit rate 8.8% among 350,000; AID 504332; note: nearly all actives have a fitted effect of over 75% in size
Target sequence (Q96KQ7 913-1193 limits assumed): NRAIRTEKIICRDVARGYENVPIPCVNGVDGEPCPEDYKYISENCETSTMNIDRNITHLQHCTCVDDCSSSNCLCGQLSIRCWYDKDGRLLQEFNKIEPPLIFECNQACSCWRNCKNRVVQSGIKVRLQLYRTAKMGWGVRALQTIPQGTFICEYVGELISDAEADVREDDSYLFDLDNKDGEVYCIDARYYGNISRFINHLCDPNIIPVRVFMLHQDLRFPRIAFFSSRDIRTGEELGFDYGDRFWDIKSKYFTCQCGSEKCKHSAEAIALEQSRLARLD
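Signal arises when biotinylated H3K9 peptide, once monomethylated, bridges streptavidin donor and antibody-captured acceptor beads. Enzyme at 20 nM was preincubated 15 min with test compounds; peptide 500 nM and SAM 20 uM then reacted for 2 h.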
GLS inhibitor = glutaminase GLS (human) inhibition; hit rate 0.21% among 410,000; GLS enzymatic activity, qHTS titration; Potency, µM (titrated, usually from 45.5 µM), hits mostly inhibitors; O94925
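hKGA in 45 mM KH2PO4 pH 8.2, 0.02% Tween-20 with pin-transferred compounds; 1 mM L-glutamine (stock) plus glutamate oxidase/HRP/Amplex Red coupling added. Fluorescence read initially and after 30 min at RT.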
Of the large screens only hits and unclear results are named; the others gave an inactive call. Calls come from the whole dose curve; as a rule, active = well fitted curve in the direction sought with a large enough effect; inconclusive = small, poorly fitted or top-dose-only effect, or another doubt; inactive = no such curve, though single readings can be large; an effect the other way counts as inactive or inconclusive.

O=C(CSc1nnc(-c2ccccc2)n1-c1ccccc1)NCc1ccco1	G9a block inconclusive
COC(=O)c1scc(-c2ccc(C)cc2)c1S(=O)(=O)Nc1cc(C)c(Cl)cc1OC	none
CC1CCN(CC(=O)Nc2ccc(N3CCCCCC3)cc2)CC1	HP1b chromo inh 22µM, BAZ2B inh 20µM, JMJD2A Tudor inh 20µM, G9a block 10µM
O=C(COC(=O)C1(c2ccc(F)cc2)CCCC1)NCc1ccco1	JMJD2A Tudor inh 50µM, G9a block inconclusive
O=C(O)c1cc([N+](=O)[O-])c(NCCC2=CCCCC2)c([N+](=O)[O-])c1	G9a block 50µM
Cc1nnc(SCC(=O)Nc2ccc(N(C)C)cc2)[nH]c1=O	BAZ2B inh inconclusive, G9a block inconclusive
Cc1ccc(S(=O)(=O)CCC(=O)Nc2sccc2C#N)cc1	G9a block 25µM
COc1cccc([C@H]2Nc3ccc(S(=O)(=O)Nc4cc(C)ccc4C)cc3[C@H]3C=CC[C@H]32)c1	G9a block 12.6µM, GLS inhibitor inconclusive
CCOC(=O)c1cc(-c2ccc(F)cc2)n(CCC(=O)Nc2cc(OC)cc(OC)c2)c1C	HP1b chromo inh inconclusive, JMJD2A Tudor inh inconclusive, G9a block inconclusive
CCOC(=O)c1ccc(NCc2ccc(N(C)C)cc2)cc1	BAZ2B inh 11.2µM, JMJD2A Tudor inh inconclusive, G9a block 10µM
CN1CCN(CCOc2cccc(Cl)c2)CC1	BAZ2B inh inconclusive, JMJD2A Tudor inh inconclusive, G9a block inconclusive
CC(C)CNCC(=O)N1c2ccccc2Sc2ccccc21	HP1b chromo inh inconclusive, BAZ2B inh inconclusive, JMJD2A Tudor inh 11.2µM, G9a block 35.5µM
CCS(=O)(=O)n1nc(-c2ccc(C)cc2)nc1N	none
Fc1ccc(N2CCN(c3ncnc4[nH]ncc34)CC2)cc1	none
Fc1ccccc1-c1n[nH]c(=S)n1/N=C/c1c[nH]c2ccccc12	BAZ2B inh inconclusive, JMJD2A Tudor inh 35.5µM, G9a block 0.708µM, GLS inhibitor inconclusive
Cc1ccccc1NC(=O)CSc1nn2c(=O)c(C)nnc2s1	BAZ2B inh inconclusive, JMJD2A Tudor inh 89.1µM
CN(C)c1cccc(C(=O)NC2CCCCCC2)c1	JMJD2A Tudor inh inconclusive, G9a block 8.91µM
COC(=O)c1ccc(NC(=O)CC2C(=O)N(c3cccc(C)c3)C(=O)N2C2CCCC2)cc1 (centres undefined)	G9a block 7.1µM
Cc1ccc(-c2nc3ccccc3c(=O)n2NC(=S)N(C)C)cc1	HP1b chromo inh inconclusive, G9a block 3.98µM
O=S(=O)(c1ccc2c(c1)OCCO2)N1CCN(S(=O)(=O)c2cccs2)CC1	none (no result: HP1b chromo inh, BAZ2B inh, G9a block, GLS inhibitor)
COc1ccccc1C=NN=Cc1ccccc1OC	JMJD2A Tudor inh inconclusive (no result: BAZ2B inh, G9a block)
Cc1nc(SCC(=O)NC(=O)NC2CCCCC2)nc(C)c1C	G9a block 14.1µM
S=c1[nH]nc(-c2ccc3ccccc3n2)n1-c1ccccc1Cl	JMJD2A Tudor inh inconclusive, G9a block inconclusive
Cc1cc(N2C(=O)C(O)=C(C(=O)c3ccco3)C2c2ccc([N+](=O)[O-])cc2)no1 (centres undefined)	BAZ2B inh inconclusive, G9a block 89µM
Cc1ccc(NC(=O)CN(C)C(=O)Cc2ccc3c(c2)CCC3)cc1	G9a block 50µM
O=C(Nc1ccc2c(c1)OCO2)[C@@H]1[C@@H]2C(=O)N(C3CCCCC3)C(=O)[C@@H]2C2c3ccccc3C=CN21 (some centres undefined)	G9a block 10µM (no result: HP1b chromo inh, JMJD2A Tudor inh, GLS inhibitor)
Cc1cc(/C=N/n2cnnc2)c(C)n1-c1ccc(Cl)cc1Cl	BAZ2B inh inconclusive, JMJD2A Tudor inh inconclusive
CSc1nnc(-c2ccccc2)o1	none (no result: BAZ2B inh)
COc1ccc(-c2ccc(C(C)=O)cc2)cc1[C@H]1[C@H]2C=CC[C@@H](C)[C@@H]2C(=O)N1Cc1ccccc1	none
CCOC(=O)C1=C(CSc2nc(CC)c(C)cc2C#N)OC(N)=C(C#N)C1c1ccccc1 (centres undefined)	BAZ2B inh inconclusive, JMJD2A Tudor inh inconclusive, G9a block 39.8µM
CCSC1=C(C#N)C2(CCCC2)C(C#N)=C(N)N1	JMJD2A Tudor inh inconclusive, G9a block 20µM, GLS inhibitor inconclusive
Cc1ccc(NC(=O)c2oc3ccccc3c2NC(=O)c2ccc(F)c(F)c2)cc1	none
COc1ccc(OCC(=O)Nc2cc(-c3nn4c(C)nnc4s3)ccc2C)cc1	none
COCC1CCCN(Cc2cn(Cc3ccccc3)nc2-c2cc3ccccc3o2)C1 (centres undefined)	none
COc1ccc(/C=C2\SC(=O)N(CCNC(=O)CN3C(=O)NC4(CCCC4)C3=O)C2=O)cc1	G9a block 50.1µM
O=C1NC(=O)/C(=C/c2cccc3ccccc23)S1	none
CCn1c(=S)sc2c(=O)n(-c3ccccc3)c(=S)[nH]c21	G9a block 10µM
Cc1ccc(C2C(C(=O)c3cc4ccccc4o3)=C(O)C(=O)N2CCN2CCOCC2)cc1 (centres undefined)	JMJD2A Tudor inh inconclusive, G9a block 39.8µM
CCNC(=O)COc1ccc(/C=C2\COc3ccccc3C2=O)cc1OC	G9a block 39.8µM
COc1cc(C(=O)O[C@H]2CC(C)=CC[C@@]3(C)CC[C@@](O)(C(C)C)[C@H]23)ccc1O	none
COc1cc2c(cc1OC)C(SC)=NC(C)(C)C2	none
COc1cc2ccccc2cc1C(=O)Nc1cccc(-c2nc3cc(C)c(C)cc3o2)c1C	G9a block 3.16µM
Cc1cc(C=O)c(C)n1-c1cc(C(=O)O)cc(C(=O)O)c1	HP1b chromo inh 25.1µM, BAZ2B inh 17.8µM, JMJD2A Tudor inh inconclusive, GLS inhibitor 17.8µM (no result: G9a block)
COCCNCCCOc1ccc(C)cc1Br	BAZ2B inh 56µM, JMJD2A Tudor inh 20µM (no result: G9a block)
COc1ccc(OC)c(C(O)c2coc3ccc(O)c(CN4CCOCC4)c23)c1 (centres undefined)	JMJD2A Tudor inh 89.1µM
Cc1cccc(C(=O)NCC(c2ccco2)S(=O)(=O)c2cccs2)c1 (centres undefined)	none
Cc1c(C(=O)NCc2ccc(Cl)cc2)sc2nc3n(c(=O)c12)CCC3	JMJD2A Tudor inh inconclusive
CCOC(=O)c1cc2c(ccn2C)n1CC(=O)N(Cc1ccccc1)c1ccccc1	BAZ2B inh 31.6µM, JMJD2A Tudor inh 25.1µM, G9a block 28.2µM
CN(C)c1ccc(NC(=O)CSCc2nc3c(nnn3Cc3ccc(F)cc3)c(=O)[nH]2)cc1	BAZ2B inh inconclusive, JMJD2A Tudor inh 50.1µM, G9a block inconclusive
CN(C)CCCN(C(=O)CCc1ccccc1)c1nc2ccc(Br)cc2s1	G9a block 79.4µM (no result: BAZ2B inh)
O=C(CNCc1ccccc1Cl)Nc1cc(S(=O)(=O)N2CCOCC2)ccc1Cl	HP1b chromo inh inconclusive, JMJD2A Tudor inh 7.9µM (no result: BAZ2B inh, G9a block)
CCNC(=S)/C(=C(/[O-])c1ccc([N+](=O)[O-])cc1)[n+]1ccccc1	none (no result: G9a block)
CCOc1ccc(N2C(=O)CC(N3CCN(C(=O)CN4CCCC4)CC3)C2=O)cc1 (centres undefined)	G9a block inconclusive
O=C(COC(=O)COc1ccc(Cl)cc1Br)NC1CCCC1	none (no result: HP1b chromo inh, BAZ2B inh, JMJD2A Tudor inh, G9a block)
